Reference: ChEMBL document CHEMBL3988442, “University of Dundee, Small-Polar-MMV Screening Library” (2021)

Legend:
[1] = target: T1, Aspartate--tRNA(Asp/Asn) ligase (Mycobacterium tuberculosis (strain ATCC 25618 / H37Rv)) (UniProt P9WFW3); assay: Assay for Asp RNA synthetase-1 from Mycobacterium tuberculosis; format: functional; parameters: scale not given: direction of the effect not stated beside the values; conditions: 30 µM; also: in the data most compounds retested in dose-response had high values
T1 sequence (whole entry): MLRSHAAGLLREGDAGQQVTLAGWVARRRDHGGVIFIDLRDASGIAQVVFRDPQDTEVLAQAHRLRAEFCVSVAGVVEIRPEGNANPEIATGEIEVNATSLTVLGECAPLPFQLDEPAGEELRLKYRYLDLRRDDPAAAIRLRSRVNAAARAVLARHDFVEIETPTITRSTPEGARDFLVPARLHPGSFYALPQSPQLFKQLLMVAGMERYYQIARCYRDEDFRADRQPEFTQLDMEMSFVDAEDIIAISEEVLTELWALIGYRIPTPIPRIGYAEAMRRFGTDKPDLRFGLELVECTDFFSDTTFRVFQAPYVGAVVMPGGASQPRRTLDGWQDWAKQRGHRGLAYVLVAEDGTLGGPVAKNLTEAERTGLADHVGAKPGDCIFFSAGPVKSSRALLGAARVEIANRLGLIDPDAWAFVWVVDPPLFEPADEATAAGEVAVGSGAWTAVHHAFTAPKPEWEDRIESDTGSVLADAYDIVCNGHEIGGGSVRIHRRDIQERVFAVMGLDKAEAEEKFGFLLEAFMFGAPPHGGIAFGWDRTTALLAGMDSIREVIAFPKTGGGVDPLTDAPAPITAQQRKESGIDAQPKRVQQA

[2] = target: Shiga toxin 2 (Escherichia coli O157:H7) (UniProt P09385+P09386); assay: E. coli 0.157:H7 Shiga Toxin SOP - stx2 screening assay; format: functional; parameters: scale not given: direction of the effect not stated beside the values; conditions: 30 µM

CCOCc1ncn2c1CN(C(=O)Nc1cccc(C)c1)CC2
Percent Effect [1]: 1.59%
Percent Effect [2]: -12.7%

CCOc1ccccc1OC1CCN(C(=O)c2ccc(=O)[nH]n2)CC1
Percent Effect [1]: -5.79%
Percent Effect [2]: 32.3%

CCc1nc(CN2CCCN(C(=O)c3cnc[nH]3)CC2)cs1
Percent Effect [1]: -2.77%
Percent Effect [2]: -5.89%

Cn1ncc2c(N3CCN(C(N)=O)CC3)nc(C3CCCC3)nc21
Percent Effect [1]: 1.25%
Percent Effect [2]: -24.2%

O=C([C@@H]1C[C@H]2[C@H](CCN2Cc2nccs2)O1)N1CCOCC1
Percent Effect [1]: 2.29%
Percent Effect [2]: -22.3%

Cn1cc(N2CCC(NC(=O)c3c(F)cccc3F)C2=O)cn1 (stereo not given)
Percent Effect [1]: 0.409%
Percent Effect [2]: -11.8%

Cc1scc(C(=O)N2CCC3(CCCN(C)C3=O)C2)c1-c1ccccc1 (stereo not given)
Percent Effect [1]: 2.02%
Percent Effect [2]: 8.94%

O=C(Nc1nc2c(s1)CN(S(=O)(=O)C1CC1)CC2)c1c(F)cccc1F
Percent Effect [1]: -0.834%
Percent Effect [2]: 2.22%

O=C(c1ccc(F)c(F)c1)N1CCCC(Nc2ccc(F)cc2)C1 (stereo not given)
Percent Effect [1]: 0.212%
Percent Effect [2]: 11.2%

O=C(c1coc(COc2cccc(F)c2)n1)N1CC[C@H](O)[C@@H](O)C1
Percent Effect [1]: 2.06%
Percent Effect [2]: 11.7%

O=C1OC2(CCN(C3CCCOC3)CC2)CN1CCc1ccccc1 (stereo not given)
Percent Effect [1]: 1.52%
Percent Effect [2]: -27.2%

CN(Cc1ccc(F)cc1)C(=O)NCc1nnc2n1CCCCC2
Percent Effect [1]: -5.74%
Percent Effect [2]: -16.9%

O=C(COCc1nc(-c2ccncc2)no1)N1CCCCCC1
Percent Effect [1]: 10.6%
Percent Effect [2]: -22.7%

CC1(C(=O)N2CCOCC2)CN(Cc2ccccc2F)CCO1 (stereo not given)
Percent Effect [1]: -0.309%
Percent Effect [2]: 1.31%

CN(C)C(=O)[C@@H]1CCO[C@@H]2CCN(Cc3ccccc3)C[C@@H]21
Percent Effect [1]: 2.24%
Percent Effect [2]: -27%

Cc1ccc(CN2CCCn3c(nc(CN4CCCC4)cc3=O)C2)s1
Percent Effect [1]: 4.32%
Percent Effect [2]: 7.63%

CCS(=O)(=O)c1ncc(CN(C)Cc2ccccn2)n1CCOC
Percent Effect [1]: 0.893%
Percent Effect [2]: 6.2%

Cc1occc1C(=O)NCc1ccc(N2CCCC(C(N)=O)C2)cc1 (stereo not given)
Percent Effect [1]: 1.75%
Percent Effect [2]: -14.7%

CCc1nc(CN2CCCN(Cc3cnn(C)c3)CC2)no1
Percent Effect [1]: -10.6%
Percent Effect [2]: -4.68%

CC(=O)NCCNC(=O)CN1CCN(Cc2nccn2C)C(C)C1 (stereo not given)
Percent Effect [1]: 2.19%
Percent Effect [2]: 2.09%

CN(Cc1ccc(N2CCCCC2)cc1)Cc1noc(C(C)(C)C)n1
Percent Effect [1]: 1.93%
Percent Effect [2]: -7.66%

CCn1nnc2c1C(COC)CN(C(=O)COc1ccccc1)C2 (stereo not given)
Percent Effect [1]: -1.42%
Percent Effect [2]: -31.2%

c1cnn(CC2CN(CC3CCCC3)CCO2)c1 (stereo not given)
Percent Effect [1]: -6.1%
Percent Effect [2]: -0.337%

CC(C)(O)C1CCN(C(=O)Nc2nc(-c3ccccc3)ns2)CC1
Percent Effect [1]: 1.51%
Percent Effect [2]: -6.7%

Cc1n[nH]c(C)c1C1COCCN1C(=O)c1ccccc1 (stereo not given)
Percent Effect [1]: 2.68%
Percent Effect [2]: -26%

O=C(NCCCN1CCc2ccccc2C1)c1cccnc1O
Percent Effect [1]: -2.28%
Percent Effect [2]: -68.5%

Cn1cc(C(=O)N2CC[C@@H]3[C@@H]2CCN3Cc2cccc(F)c2)cn1
Percent Effect [1]: -0.0764%
Percent Effect [2]: 0.579%

COc1ccc(NC(=O)NC(C)(C)c2noc(C)n2)cc1
Percent Effect [1]: -6.73%
Percent Effect [2]: -8.05%

Cc1nc(C)n(C2CCCN(C(=O)COCc3ccccc3)C2)n1 (stereo not given)
Percent Effect [1]: -4.95%
Percent Effect [2]: -2.76%

COCCNC(=O)c1sc(Nc2ccc(Cl)cn2)nc1C
Percent Effect [1]: -1.92%
Percent Effect [2]: -31.4%

CC(NC(N)=O)C(=O)N1CCCN(Cc2nccn2C(C)C)CC1 (stereo not given)
Percent Effect [1]: 0.509%
Percent Effect [2]: 8.58%

CC(=O)c1sc(Nc2ccc(Cl)cn2)nc1C
Percent Effect [1]: 6.71%
Percent Effect [2]: -4.07%

CN(C(=O)Cn1nc(-c2ccc(F)cc2)oc1=O)C1CCS(=O)(=O)C1 (stereo not given)
Percent Effect [1]: 4.6%
Percent Effect [2]: -7.66%

O=C(COc1coc(CN2CCCC2)cc1=O)NCc1ccccc1Cl
Percent Effect [1]: -2.03%
Percent Effect [2]: -62.7%

CNc1ccc(CC2CCCN(C(=O)c3cnc(C)nc3)C2)nn1 (stereo not given)
Percent Effect [1]: 1.57%
Percent Effect [2]: -10.7%

CCC(CNC(=O)c1ccc(=O)[nH]n1)N1CCc2ccccc2C1 (stereo not given)
Percent Effect [1]: 2.11%
Percent Effect [2]: -11.6%

Cc1nc(C2CCCN(C(=O)c3cccc(S(C)(=O)=O)c3)C2)no1 (stereo not given)
Percent Effect [1]: -2.72%
Percent Effect [2]: -6.27%

Cc1noc(C)c1CN1CCN(Cc2ccncc2)c2ncccc2C1
Percent Effect [1]: -2.02%
Percent Effect [2]: 8.32%

COc1ccc(-c2nnc(SC(C)C(=O)NC3CC3)[nH]2)c(OC)c1 (stereo not given)
Percent Effect [1]: 2.19%
Percent Effect [2]: 7.63%

CCCn1ccc(C(=O)N2CCOC(c3nc(-c4cccs4)no3)C2)n1 (stereo not given)
Percent Effect [1]: 0.28%
Percent Effect [2]: -0.831%
